Source: PubChem BioAssay AID743361 (Molecular Libraries Program, Specialized Chemistry Center, …, 2014)
Values without a mark were called inactive. Calls of active or inactive are those of the source. No rule for the calls is given here.

Assay: cell-free Rh123 fluorescence quenching read-out – biochemical, dry powder samples, uHTS hits, counter-screen for mtPTP inhibitor project, dose response (AID 743361)
Conditions: Rhodamine 123 fluorescence quenching counterscreen
With `CN1CCN(c2ccc(NC(=O)c3cccc(OCc4ccccc4)c3)cc2)CC1` the IC50 was greater than 100 µM.
Compound `O=C(Nc1ccc(F)cc1F)c1cc(-c2ccccc2)on1` has an IC50 greater than 100 µM.
`O=C(Nc1cc(Cl)ccc1F)c1cc(-c2cccc(O)c2)on1` gave an IC50 greater than 100 µM.
Work on `COc1ccccc1C(=O)Nc1ccc(C(=O)N2CCCCC2)cc1` yielded an IC50 greater than 100 µM.
For `COc1ccc(Cl)cc1S(=O)(=O)Nc1ccc(CCN2CCCCC2)cc1`, the IC50 was greater than 100 µM.
`O=C(Nc1cccc(Cl)c1Cl)c1cc(-c2cccc(O)c2)on1` gave an IC50 greater than 100 µM.
Compound `CN1CCN(c2ccccc2NC(=O)c2ccc(OCc3ccccc3)cc2)CC1` has an IC50 greater than 100 µM.
Work on `O=C(Nc1ccccc1C(F)(F)F)c1cc(-c2ccccc2)on1` yielded an IC50 greater than 100 µM.
With `O=C(Nc1ccc(Cl)cc1)c1cc(-c2cccc(O)c2)on1` the IC50 was greater than 100 µM.
For `CN1CCN(Cc2ccc(NS(=O)(=O)c3cc(Cl)cc(Cl)c3)cc2)CC1`, the IC50 was greater than 100 µM.
In the case of `CN1CCN(c2ccc(NS(=O)(=O)c3cc(Cl)cc(Cl)c3)cc2)CC1`, the IC50 is reported as greater than 100 µM.
`COc1ccc(Cl)c(C(=O)Nc2cccc(CN3CCN(C(=O)OC(C)(C)C)CC3)c2)c1` gave an IC50 greater than 100 µM.
Work on `Cc1cc(NC(=O)c2cc(-c3ccc(F)cc3)on2)no1` yielded an IC50 greater than 100 µM.
Compound `CN1CCN(c2ccc(Cl)cc2NC(=O)/C=C/c2cccc(F)c2)CC1` has an IC50 greater than 100 µM.
`O=C(Nc1ccc(N2CCCCC2)cc1)c1cccc(OCc2ccccc2)c1` gave an IC50 greater than 100 µM.
For `COc1ccc(Cl)cc1C(=O)Nc1cccc(CN2CCN(C(=O)OC(C)(C)C)CC2)c1`, the IC50 was 73.5 µM (active).
`COc1ccc(Cl)cc1C(=O)Nc1ccc(CN2CCN(C)CC2)cc1` gave an IC50 greater than 100 µM.
For `COc1ccc(Cl)cc1C(=O)Nc1ccc(CCN2CCN(C)CC2)cc1`, the IC50 was greater than 100 µM.
With `O=C(Nc1cccc(Cl)c1)c1cc(-c2ccc(Cl)cc2)on1` the IC50 was greater than 100 µM.
Compound `COc1ccc(Cl)cc1C(=O)Nc1ccc(CCN2CCNCC2)cc1` has an IC50 greater than 100 µM.
For `COc1ccc(Cl)cc1C(=O)Nc1ccc(CN2CCNCC2)cc1`, the IC50 was greater than 100 µM.
In the case of `C[C@@H]1CCC[C@H](C)N1CCCC(=O)c1ccc(Br)cc1`, the IC50 is reported as greater than 100 µM.
`COc1ccc(NC(=O)c2cc(-c3cccc(O)c3)on2)cc1Cl` showed an IC50 greater than 100 µM.
`CCN(C(=O)c1cc(Cl)ccc1OC)c1ccccc1` showed an IC50 greater than 100 µM.
Compound `O=S(=O)(Nc1ccc(CN2CCCCC2)cc1)c1cccc(Cl)c1` has an IC50 greater than 100 µM.
`CCCc1cc(C(=O)Nc2ccc(Br)cc2)no1` gave an IC50 greater than 100 µM.
With `O=C(Nc1cc(Cl)ccc1Cl)c1cc(-c2cccc(O)c2)on1` the IC50 was 38.7 µM (active).
For `CN1CCN(CCc2ccc(NS(=O)(=O)c3ccc(F)c(Cl)c3)cc2)CC1`, the IC50 was greater than 100 µM.
For `O=C(Nc1ccccc1OCc1ccccc1)c1cc(-c2cccc(O)c2)on1`, the IC50 was greater than 100 µM.
`COc1ccc(Cl)cc1C(=O)Nc1cccc(CN2CCNCC2)c1` showed an IC50 greater than 100 µM.
For `CN1CCN(c2ccc(NC(=O)c3ccc(OCc4ccccc4)cc3)cc2)CC1`, the IC50 was greater than 100 µM.
